In PubChem BioAssay (NCATS):
Inconclusive results are not listed. Active and inactive are the calls of the source. Unless noted, the call rests on the fitted dose curve; in most records, active means well fitted curve in the direction sought with a large enough effect; inconclusive means small, poorly fitted or top-dose-only effect, or another doubt; inactive means no such curve, though single readings can be large; an effect the other way counts as inactive or inconclusive.

Columns and labels:
[1] = Viability counterscreen for agonist of constitutive androstane receptor (CAR) against the NCATS DSHEA and TCM libraries (AID 1794838);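 further: cells exposed to compound for 24 h; 0% is about no effect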
How it was run: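 Multiplexed counterscreen: after 24 h compound exposure with 0.75 uM PK11195, HepG2-CYP2B6-hCAR viability was quantified fluorimetrically (CellTiter-Fluor, 405/540 nm) prior to the ONE-Glo luciferase read.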

[2] = target: Nuclear receptor subfamily 1 group I member 3 (Homo sapiens) (UniProt Q14994); test: Primary qHTS for agonist of constitutive androstane receptor (CAR) against the NCATS DSHEA and TCM libraries (AID 1794839); further: potency means the concentration at half of the fitted maximal effect;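 on activation: HepG2 cells expressing human CAR with a CYP2B6 reporter plus PK11195 antagonist; 0% is about no effect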
How it was run: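 Concentration–response screen in HepG2-CYP2B6-hCAR cells under 0.75 µM PK11195; 24 h exposure; luminescent reporter signal with multiplexed fluorescent viability.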

[3] = HepG2 viability counterscreen (readout 1: protease activity) against the NCATS DSHEA and TCM libraries (AID 1794841);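 further: cells exposed to compounds for about 24 h before the protease read; 0% is about no effect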
How it was run: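 After HepG2 cells attach for ~4 h, substances are added and incubated ~24 h at 37C, 5% CO2. GF-AFC fluorescence then CellTiter-Glo luminescence give protease and ATP readouts.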

[4] = target: Glutathione peroxidase 1 (Homo sapiens) (UniProt P07203); test: Primary qHTS Assay for Inhibitors of Recombinant Selenoprotein Glutathione Peroxidase 1 (GPX1) (AID 1845191); further: nearly all actives have a fitted effect of over 65% in size
How it was run: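 Recombinant GPX1 (10 nM final) was preincubated with compound for 30 min at room temperature, then reacted with 1 mM GSH, 0.5 mM CHP, 0.5 mM NADPH and 100 nM glutathione reductase; NADPH fluorescence (340/450 nm) was read at 0 and 15 min.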

[5] = target: Cytochrome P450 3A4 (Homo sapiens) (UniProt P08684); test: qHTS for inhibitors of CYP3A4 against the NCATS DSHEA and TCM libraries (AID 1919971);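 further: on the % scale 0 is the no-effect control and ±100 the full control effect; inhibition lowers luminescence from luciferin made by CYP3A4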
How it was run: (§1)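 Light output from converted D-luciferin reports remaining CYP activity. Compounds preincubate with enzyme and substrate for 15 min; NADPH regeneration (1x final) runs the reaction for 30-45 min.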

[6] = target: Cytochrome P450 2D6 (Homo sapiens) (UniProt P10635); test: qHTS for inhibitors of CYP2D6 against the NCATS DSHEA and TCM libraries (AID 1919972); further: on the % scale 0 is the no-effect control and ±100 the full control effect
How it was run: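 Steps: enzyme plus luciferin substrate dispensed; test substances pinned; 15 min RT; 1x NADPH regenerating solution added, 30–45 min RT protected from light; detection reagent, 30 min RT; luminescence measured. Minus-enzyme wells as background.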

[7] = target: Cytochrome P450 2C9 (Homo sapiens) (UniProt P11712); test: qHTS for inhibitors of CYP2C9 against the NCATS DSHEA and TCM libraries (AID 1919973);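 further: luminogenic pro-luciferin CYP2C9 substrate turned into luciferin with NADPH regeneration; series mostly up to about 34 µM; on the % scale 0 is the no-effect control and ±100 the full control effect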
How it was run: as §1

[8] = target: Cytochrome P450 2C19 (Homo sapiens) (UniProt P33261); test: qHTS for inhibitors of CYP2C19 against the NCATS DSHEA and TCM libraries (AID 1919974);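 further: luminescence from luciferin released by CYP2C19 oxidation of a pro-luciferin substrate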; further: potency means the concentration at half of the fitted maximal effect; on activity change, negative = inhibition: on the % scale 0 is the no-effect control and ±100 the full control effect
How it was run: as §1

[9] = KB-3-1 P-gp reporter qHTS against the NCATS DSHEA and TCM libraries (AID 1919975); further: 0% is about no effect
How it was run: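 Cell viability qHTS: 500 KB-3-1 cells/well, substances in titration, ~72 h, 37C; luminescent CellTiter-Glo read.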

[10] = target: Cytochrome P450 1A2 (Homo sapiens) (UniProt P05177); test: qHTS for inhibitors of CYPIA2 against the NCATS DSHEA and TCM libraries (AID 1919976);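 further: light from luciferin formed by CYP1A2 from a pro-luciferin substrate; series mostly up to about 37 µM; on the % scale 0 is the no-effect control and ±100 the full control effect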
How it was run: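 In this quantitative HTS, inhibition of recombinant human CYP1A2 was measured as loss of luciferin-derived luminescence. Turnover ran 30-45 min at RT after NADPH regeneration solution was added.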

[11] = qHTS Counterscreen for compound interference against the NCATS DSHEA and TCM libraries (AID 1919978); conditions: firefly luciferase detection reagent interference, luminescence;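 further: compounds preincubated with 1 µM D-luciferin or buffer before detection reagent; % of control where 0% means no effect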
How it was run: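 Interference check: test samples were incubated with D-luciferin (final 1 uM) or buffer only for 15 min, room temperature, in a qHTS titration up to 39.8 uM, then developed with detection reagent and read by luminescence.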

[12] = target: Nuclear receptor subfamily 1 group I member 2 (Homo sapiens) (UniProt O75469); test: Dual reporter qHTS for antagonist of Pregnane X Receptor (hPXR) against the NCATS DSHEA and TCM libraries: Luminescence Readout (AID 1920060); further: 0% is about no effect
How it was run: (§2)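 Rifampicin-stimulated (2 uM final) hPXR-luciferase HepG2 cells were treated for 24 h with DSNP/TCM substances. Viability came from CellTiter-Fluor fluorescence, reporter activity from ONE-Glo luminescence.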

[13] = Dual reporter qHTS for antagonist of Pregnane X Receptor (hPXR) against the NCATS DSHEA and TCM libraries: Fluorescence Readout (AID 1920061); further: 0% is about no effect
How it was run: as §2

[14] = target: Phospholipid hydroperoxide glutathione peroxidase GPX4 (Homo sapiens) (UniProt P36969); test: Primary qHTS Assay for Inhibitors of Recombinant Selenoprotein Glutathione Peroxidase 4 (GPX4) (AID 1845192); further: nearly all actives have a fitted effect of over 65% in size
How it was run: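 GR-coupled readout: 100 nM GR, 1 mM GSH, 0.5 mM NADPH; NADPH fluorescence (ex 340/em 450 nm) read at t=0 and after 15 min RT. GPX4 200 nM, preincubated 30 min with compound; substrate 0.5 mM CHP.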

[15] = Dual reporter qHTS for agonist of Pregnane X Receptor (hPXR) against the NCATS DSHEA and TCM libraries: Fluorescence readout (AID 1920058); further: 0% is about no effect
How it was run: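 Measures viability of the PXR reporter HepG2 line by protease-substrate fluorescence (405/540 nm), taken 1 h after CellTiter-Fluor addition. Substances are tested as concentration series over a ~24 h exposure, with rifampicin as agonist control.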

[16] = qHTS drug screen for cell cycle checkpoint inhibitors in PARPi-resistant BRCA-mutant ovarian cancer cell lines. (AID 1963452; calls by dose curve); conditions: PEO1/OlaR viability, CellTiter-Glo luminescence, 96 h, stronger effect = lower value
How it was run: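 PEO1, PEO4 and PEO1/OlaR ovarian cancer cells, 600 per well, exposed 96 h at 37C to a dilution series. Viability read by CellTiter-Glo luminescence, normalized to DMSO and empty wells; activity summarized as Z-AUC.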

[17] = target: Luciferin 4-monooxygenase (Photinus pyralis) (UniProt P08659); test: Primary firefly luciferase (FLuc) qHTS assay for identification of artifact compounds. (AID 1845220); conditions: outcome: dose series up to 54.1 µM; further: nearly all actives have a fitted effect of over 60% in size
How it was run: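 Reaction readout was CCD-imaged luminescence, taken 5 min after adding 10 nM purified firefly enzyme to compound-treated wells holding 10 uM luciferin and ATP in pH 7.6 buffer.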

[18] = tested on: Nanoluciferase (engineered Oplophorus gracilirostris luciferase); test: Primary Nanoluciferase (NLuc) qHTS assay for identification of artifact compounds. (AID 1845222);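 further: NLuc secreted into diluted conditioned medium of S16 cells; series mostly up to about 54 µM; 0% = DMSO and -100% = no enzyme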
How it was run: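 Concentration-response data were obtained by luminescence after 5 min with Nano-Glo substrate at 1:100. The enzyme was diluted S16 NLuc-expressing cell medium, preincubated with compound for 15 min at RT. Curves were fitted with a 4-parameter Hill model.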

[19] = measured here: PEO1 parental Z-AUC

Sequence of Nuclear receptor subfamily 1 group I member 3 (Homo sapiens) (Q14994 whole entry, looked up): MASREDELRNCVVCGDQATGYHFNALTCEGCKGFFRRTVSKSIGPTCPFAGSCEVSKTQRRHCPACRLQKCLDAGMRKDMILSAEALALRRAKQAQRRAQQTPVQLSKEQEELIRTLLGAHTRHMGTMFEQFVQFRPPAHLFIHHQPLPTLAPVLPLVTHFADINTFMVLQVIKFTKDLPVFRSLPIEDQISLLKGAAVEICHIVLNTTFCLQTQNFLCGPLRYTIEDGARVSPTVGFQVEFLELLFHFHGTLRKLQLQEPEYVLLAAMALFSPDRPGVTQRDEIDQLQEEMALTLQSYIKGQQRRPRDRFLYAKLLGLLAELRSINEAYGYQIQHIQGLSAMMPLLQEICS
Sequence of Phospholipid hydroperoxide glutathione peroxidase GPX4 (Homo sapiens) (P36969 whole entry, looked up): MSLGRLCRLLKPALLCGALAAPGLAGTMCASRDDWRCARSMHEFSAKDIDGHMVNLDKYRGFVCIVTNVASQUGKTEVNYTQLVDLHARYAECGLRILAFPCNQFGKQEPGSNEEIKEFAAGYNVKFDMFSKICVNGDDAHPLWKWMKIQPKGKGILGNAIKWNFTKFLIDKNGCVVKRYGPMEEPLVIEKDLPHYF
Sequence of Glutathione peroxidase 1 (Homo sapiens) (P07203 whole entry, looked up): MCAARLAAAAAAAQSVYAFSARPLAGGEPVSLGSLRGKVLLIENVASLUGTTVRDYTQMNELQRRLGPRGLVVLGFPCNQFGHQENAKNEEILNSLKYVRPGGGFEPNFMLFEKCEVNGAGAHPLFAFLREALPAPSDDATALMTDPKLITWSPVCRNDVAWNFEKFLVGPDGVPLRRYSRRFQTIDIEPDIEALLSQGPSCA
Sequence of Nuclear receptor subfamily 1 group I member 2 (Homo sapiens) (O75469 whole entry, looked up): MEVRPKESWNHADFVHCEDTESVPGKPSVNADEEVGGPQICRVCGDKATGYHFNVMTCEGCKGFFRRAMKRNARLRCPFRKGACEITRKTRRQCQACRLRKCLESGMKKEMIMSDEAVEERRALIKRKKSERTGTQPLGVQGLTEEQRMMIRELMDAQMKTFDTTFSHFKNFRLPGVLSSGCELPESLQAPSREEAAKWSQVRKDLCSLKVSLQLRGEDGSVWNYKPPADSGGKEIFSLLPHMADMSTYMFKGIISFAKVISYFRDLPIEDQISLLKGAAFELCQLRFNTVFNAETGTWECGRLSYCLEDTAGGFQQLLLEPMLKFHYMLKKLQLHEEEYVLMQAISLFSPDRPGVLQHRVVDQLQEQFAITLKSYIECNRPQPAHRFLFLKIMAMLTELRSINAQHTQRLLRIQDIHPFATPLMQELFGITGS
Sequence of Cytochrome P450 2D6 (Homo sapiens) (P10635 whole entry, looked up): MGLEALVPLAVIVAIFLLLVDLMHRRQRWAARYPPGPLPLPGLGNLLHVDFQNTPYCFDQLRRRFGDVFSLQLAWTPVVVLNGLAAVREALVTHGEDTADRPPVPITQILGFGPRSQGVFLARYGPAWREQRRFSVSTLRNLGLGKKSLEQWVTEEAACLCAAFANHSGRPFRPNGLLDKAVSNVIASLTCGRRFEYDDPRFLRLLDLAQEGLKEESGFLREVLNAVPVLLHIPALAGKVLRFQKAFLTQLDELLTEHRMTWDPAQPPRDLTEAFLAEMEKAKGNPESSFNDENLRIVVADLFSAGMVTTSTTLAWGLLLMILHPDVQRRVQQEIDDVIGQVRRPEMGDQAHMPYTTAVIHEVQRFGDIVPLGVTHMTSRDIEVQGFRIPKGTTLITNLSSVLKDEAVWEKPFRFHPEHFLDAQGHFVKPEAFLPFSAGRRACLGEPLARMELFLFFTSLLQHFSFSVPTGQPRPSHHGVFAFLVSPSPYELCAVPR
Sequence of Cytochrome P450 1A2 (Homo sapiens) (P05177 whole entry, looked up): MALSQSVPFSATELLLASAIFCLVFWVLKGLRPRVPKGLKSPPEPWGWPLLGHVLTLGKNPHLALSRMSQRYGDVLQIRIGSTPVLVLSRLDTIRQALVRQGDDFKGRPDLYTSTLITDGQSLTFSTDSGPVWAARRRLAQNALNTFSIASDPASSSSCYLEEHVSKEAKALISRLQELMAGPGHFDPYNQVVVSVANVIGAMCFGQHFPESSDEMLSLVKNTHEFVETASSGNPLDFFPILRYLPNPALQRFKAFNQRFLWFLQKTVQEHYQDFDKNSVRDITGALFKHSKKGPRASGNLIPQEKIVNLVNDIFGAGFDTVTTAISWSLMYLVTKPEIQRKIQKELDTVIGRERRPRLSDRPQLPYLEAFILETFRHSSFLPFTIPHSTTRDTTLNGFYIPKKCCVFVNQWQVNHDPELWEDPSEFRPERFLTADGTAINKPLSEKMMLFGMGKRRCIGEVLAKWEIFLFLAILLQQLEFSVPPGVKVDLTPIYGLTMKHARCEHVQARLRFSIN
Sequence of Cytochrome P450 2C19 (Homo sapiens) (P33261 whole entry, looked up): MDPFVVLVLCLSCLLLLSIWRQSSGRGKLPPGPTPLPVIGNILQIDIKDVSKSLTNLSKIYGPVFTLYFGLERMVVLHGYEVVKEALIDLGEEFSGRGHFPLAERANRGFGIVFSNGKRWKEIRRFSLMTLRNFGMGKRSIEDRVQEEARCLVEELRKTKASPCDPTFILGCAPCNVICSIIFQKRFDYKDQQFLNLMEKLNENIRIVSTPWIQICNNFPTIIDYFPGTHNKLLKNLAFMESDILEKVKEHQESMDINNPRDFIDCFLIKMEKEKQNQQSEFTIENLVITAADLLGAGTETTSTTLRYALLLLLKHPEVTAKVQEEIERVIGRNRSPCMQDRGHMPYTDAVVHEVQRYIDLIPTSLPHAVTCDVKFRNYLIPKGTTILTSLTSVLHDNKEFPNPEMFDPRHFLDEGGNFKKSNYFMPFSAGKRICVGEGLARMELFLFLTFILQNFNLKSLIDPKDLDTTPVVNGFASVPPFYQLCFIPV
Sequence of Cytochrome P450 3A4 (Homo sapiens) (P08684 whole entry, looked up): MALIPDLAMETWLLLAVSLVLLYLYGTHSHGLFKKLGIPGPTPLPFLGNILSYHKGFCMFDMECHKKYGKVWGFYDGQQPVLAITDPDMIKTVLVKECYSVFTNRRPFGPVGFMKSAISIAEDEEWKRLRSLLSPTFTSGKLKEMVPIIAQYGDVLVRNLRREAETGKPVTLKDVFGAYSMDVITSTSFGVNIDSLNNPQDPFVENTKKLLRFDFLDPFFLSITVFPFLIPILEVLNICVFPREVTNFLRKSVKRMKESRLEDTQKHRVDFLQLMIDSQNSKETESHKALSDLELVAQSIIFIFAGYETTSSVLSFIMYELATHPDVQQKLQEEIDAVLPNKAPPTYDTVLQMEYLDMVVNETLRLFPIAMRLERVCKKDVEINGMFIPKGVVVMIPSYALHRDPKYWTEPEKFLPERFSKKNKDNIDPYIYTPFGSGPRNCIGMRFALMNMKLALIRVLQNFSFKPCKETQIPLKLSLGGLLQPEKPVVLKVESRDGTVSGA
Sequence of Cytochrome P450 2C9 (Homo sapiens) (P11712 whole entry, looked up): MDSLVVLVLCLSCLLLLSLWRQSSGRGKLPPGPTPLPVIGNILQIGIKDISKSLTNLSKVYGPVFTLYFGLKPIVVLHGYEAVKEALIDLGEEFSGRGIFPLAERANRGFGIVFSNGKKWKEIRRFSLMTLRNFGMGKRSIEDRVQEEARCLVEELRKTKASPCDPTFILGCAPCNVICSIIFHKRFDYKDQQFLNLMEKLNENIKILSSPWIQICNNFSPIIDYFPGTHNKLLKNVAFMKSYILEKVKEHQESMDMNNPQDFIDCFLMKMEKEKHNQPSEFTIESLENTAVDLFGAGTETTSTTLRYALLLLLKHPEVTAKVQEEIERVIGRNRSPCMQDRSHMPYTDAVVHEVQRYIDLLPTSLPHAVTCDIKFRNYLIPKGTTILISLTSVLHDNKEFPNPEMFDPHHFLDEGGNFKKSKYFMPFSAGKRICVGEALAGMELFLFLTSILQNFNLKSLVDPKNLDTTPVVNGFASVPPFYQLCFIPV

CCCCC/C=C\C/C=C\C/C=C\CCCCC(=O)O
inactive: activity change, negative = cytotoxicity [1] -8.92% [at 5 µM] | activation [2] -21.9% [at 5 µM] | activity change, negative = inhibition [3] 15.8% [at 3.42 µM] | Potency [4] | activity change, negative = inhibition [5] 10.3% [at 4.27 µM] | activity change, negative = inhibition [6] 3.71% [at 4.27 µM] | activity change, negative = inhibition [7] -2.07% [at 4.27 µM] | activity change, negative = inhibition [8] 19.3% [at 4.27 µM] | activity change, negative = inhibition [9] -0.723% [at 3.26 µM] | activity change, negative = inhibition [10] 7.42% [at 4.62 µM] | max response [11] -1.8% | activity change, negative = inhibition [12] -11% [at 5 µM] | activity change, negative = inhibition [13] 4.34% [at 5 µM]

CC(C)(C)CC(C)(C)c1cc(Cc2cc(C(C)(C)CC(C)(C)C)cc(-n3nc4ccccc4n3)c2O)c(O)c(-n2nc3ccccc3n2)c1
inactive: activity, negative = inhibition [4] -7.19% [at 4.49 µM]

CC(/C=C/C=C(\C)C(=O)O[C@@H]1O[C@H](CO[C@@H]2O[C@H](CO)[C@@H](O)[C@H](O)[C@H]2O)[C@@H](O)[C@H](O)[C@H]1O)=C\C=C\C=C(C)\C=C\C=C(/C)C(=O)O[C@@H]1O[C@H](CO[C@@H]2O[C@H](CO)[C@@H](O)[C@H](O)[C@H]2O)[C@@H](O)[C@H](O)[C@H]1O
inactive: Potency [4]

NC(=S)NS(=O)(=O)c1ccc(N)cc1
inactive: Potency [4]

CC(C)(CO)[C@@H](O)C(=O)NCCC(=O)NCCSSCCNC(=O)CCNC(=O)[C@H](O)C(C)(C)CO
inactive: Potency [4]

Oc1ccc(/C=C/c2cc(O)cc(O)c2)cc1
0.679: Z-AUC ([16]; measured here: PEO4 Z-AUC)
1.04: Z-AUC [16, 19]
active: Potency [2] 31.6 µM
inactive: outcome [1] | outcome [3] | Potency [4] | Potency [14] | outcome [6] | outcome [9] | max response [11] -1.38% | outcome [15] | outcome [12] | outcome [13] | Z-AUC [16] 0.778

C=C1CC[C@H](O)CC1=C/C=C1\CCC[C@]2(C)[C@@H]([C@H](C)/C=C/[C@H](C)C(C)C)CC[C@@H]12
active: Potency [8] 12.6 µM
inactive: outcome [1] | Potency [2] | outcome [3] | Potency [4] | Potency [14] | outcome [17] | outcome [18] | outcome [9] | Potency [10] | max response [11] -0.883% | outcome [15] | outcome [12] | outcome [13]

Cc1cccc(C)c1NC(=O)C1CCCCN1C (stereo unspecified)
inactive: Potency [4]

CC[C@H](CC[C@@H](C)[C@H]1CC[C@H]2[C@@H]3CC=C4C[C@@H](O)CC[C@]4(C)[C@H]3CC[C@]12C)C(C)C
0.776: Z-AUC ([16]; measured here: PEO4 Z-AUC)
inactive: outcome [1] | outcome [3] | Potency [4] | Potency [14] | outcome [9] | max response [11] -1.45% | outcome [15] | outcome [12] | outcome [13] | Z-AUC [16] 0.987
0.643: Z-AUC [16, 19]

C/C=C/C=C/C(=O)O
inactive: Potency [4]

COc1ccc(/C=C/C(=O)OCCC(C)C)cc1
inactive: Potency [4]

NC[C@@H]1O[C@H](O[C@H]2[C@@H](O)[C@H](O[C@@H]3[C@@H](O)[C@H](N)C[C@H](N)[C@H]3O[C@H]3O[C@H](CO)[C@@H](O)[C@H](O)[C@H]3N)O[C@@H]2CO)[C@H](N)[C@@H](O)[C@@H]1O
inactive: outcome [4] inactive [at 0.4 µM]
